According to the supplement of paper PMC9177965:

test system: HT29 RNF43 G659fs (RNF43 659mut, CRISPR-edited); test: cell viability activity relative to DMSO (negative = inhibition); higher = more viable cells (less growth inhibition); settings: 5 µM; 96 h
Experimental: (§1)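 Broad Repurposing Library primary screen at a single dose of 5 uM. HT29 sg-Ctrl and HT29 RNF43 G659fs CRISPR-edited isogenic cells were seeded at 2500 cells/well in 384-well plates in duplicate and treated for 96 h. Viability was read by CellTiter-Glo and reported as % activity relative to DMSO, with MG132 as the positive control (negative = growth inhibition).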

SMILES	cell viability activity [%]
CNCCCOc1cc(F)c(-c2c(Cl)nc3ncnn3c2N[C@@H](C)C(F)(F)F)c(F)c1	-72.6
C[C@H]1O[C@H](O[C@H]2[C@H](O)[C@@H](O)[C@@H](O[C@H]3[C@H](O)[C@@H](O)C(O)O[C@@H]3CO)O[C@@H]2CO)[C@H](O)[C@@H](O)[C@@H]1N[C@H]1C=C(CO)[C@@H](O)[C@H](O)[C@H]1O (some centres undefined)	-83.5
O=C1NCN(c2ccccc2)C12CCN(CCCC(c1ccc(F)cc1)c1ccc(F)cc1)CC2	-27.2
Nc1nc2[nH]cnc2c(=S)[nH]1	-81.6
O=C(O)c1ccc(-n2nc(-c3ccccc3O)nc2-c2ccccc2O)cc1	-27.9
CN1CCN(c2ccc(OC(F)(F)F)c(Nc3ncc4c(n3)-c3c(c(C(N)=O)nn3CCO)CC4)c2)CC1	-69
COc1cc2c(cc1-c1c(C)noc1C)ncc1[nH]c(=O)n([C@H](C)c3ccccn3)c12	-60.5
C/C=C1\NC(=O)[C@H]2CSSCC/C=C/[C@H](CC(=O)N[C@H](C(C)C)C(=O)N2)OC(=O)[C@H](C(C)C)NC1=O	-94.9
CC(C)C[C@H](NC(=O)[C@H](Cc1ccccc1)NC(=O)c1cnccn1)B(O)O	-94.1
OCCn1cc(-c2ccc3c(c2)CC/C3=N\O)c(-c2ccncc2)n1	-29.3
C[C@@H]1CC[C@@]2(NC1)O[C@H]1C[C@H]3[C@@H]4CC=C5C[C@@H](O[C@@H]6O[C@H](CO)[C@@H](O[C@@H]7O[C@@H](C)[C@H](O)[C@@H](O)[C@H]7O)[C@H](O)[C@H]6O[C@@H]6O[C@@H](C)[C@H](O)[C@@H](O)[C@H]6O)CC[C@]5(C)[C@H]4CC[C@]3(C)[C@H]1[C@@H]2C	-94
C/C(=N\NC(=S)N1CCC1)c1ccccn1	-82.2
O=c1[nH]cc(F)c(=O)[nH]1	-32.3
COc1ccc(S(=O)(=O)Nc2cccnc2Nc2ccc(O)cc2)cc1	-63.9
Nc1ccc(-c2cccc3c(=O)cc(N4CCOCC4)oc23)cc1	-64.9
CC1=NN(c2ccc(C(=O)O)cc2)C(=O)/C1=C\c1ccc(-c2cc(C)c(C)cc2[N+](=O)[O-])o1	-62.3
CCOC(=O)CCNc1cc(N2CCc3ccccc3CC2)nc(-c2ccccn2)n1	-82.7
O=C(NOCC1CC1)c1ccc(F)c(F)c1Nc1ccc(I)cc1Cl	-66.2
COC(=O)C1=C(C)NC(C)=C(C(=O)OCCCN2CCC(c3ccccc3)(c3ccccc3)CC2)[C@@H]1c1cccc([N+](=O)[O-])c1	-65.6

SMILES	cell viability activity [%]
CCCCCCCCCCCC[N+](C)(C)CCOc1ccccc1	-84.4
O=[N+]([O-])c1ccccc1S(=O)(=O)NCC1CCC(CNCC2CCc3ccccc3C2)CC1 (centres undefined)	-63.8
COC(=O)Nc1ccc(-c2nc(N3CCOCC3)c3cnn(C4CCN(Cc5cccnc5)CC4)c3n2)cc1	-55.8
Cc1nc(Nc2n[nH]c3c2CN(C(=O)N[C@H](CN(C)C)c2ccccc2)C3(C)C)c2sccc2n1	-73.8
CCCCC(CC)CNC(=N)NC(=N)NCCCCCCNC(=N)NC(=N)NCC(CC)CCCC (centres undefined)	-90.6
Cc1[nH]c2ccccc2c1CCNCc1ccc(/C=C/C(=O)NO)cc1	-99.3
CN(C)C(=O)C(CCN1CCC(O)(c2ccc(Cl)cc2)CC1)(c1ccccc1)c1ccccc1	-67.6
CC[C@@]1(O)C(=O)OCc2c1cc1n(c2=O)Cc2c-1nc1cc(F)c(C)c3c1c2[C@@H](N)CC3	-91.7
COc1cccc(-c2cc(F)ccc2[C@H]2Cc3nc(N)nc(C)c3C(=O)N2)n1	-82.4
O=C(c1ccc(F)c(F)c1Nc1ccc(I)cc1F)N1CC(O)([C@@H]2CCCCN2)C1	-86.8
CC(C)[C@H]1c2ccc(F)cc2CC[C@@]1(CCN(C)CCCc1nc2ccccc2[nH]1)OC(=O)C1CC1	-90
Nc1ncccc1-c1nc2ccc(-c3ccccc3)nc2n1-c1ccc(C2(N)CCC2)cc1	-70.4
Cc1nc(NC(=O)N2CCC[C@H]2C(N)=O)sc1-c1ccnc(C(C)(C)C(F)(F)F)c1	-49.8
COc1cc(-c2ncn(/C=C/C(=O)OC(C)C)n2)cc(C(F)(F)F)c1	-69.7
Cc1c(-c2ccc(O)cc2)n(Cc2ccc(OCCN3CCCCCC3)cc2)c2ccc(O)cc12	-67.2
Cc1ccc([N+](=O)[O-])cc1S(=O)(=O)N(C)/N=C/c1cnc2ccc(Br)cn12	-88.7
COc1cc([C@@H]2c3cc4c(cc3[C@@H](O[C@@H]3O[C@@H]5CO[C@@H](C)O[C@H]5[C@H](O)[C@H]3O)[C@H]3COC(=O)[C@H]23)OCO4)cc(OC)c1OP(=O)(O)O	-25.3
Cc1ccc(C(=O)Nc2ccc(Oc3cc4cnn(C)c4cc3-c3cn[nH]c3)c(F)c2)c(=O)n1-c1ccc(F)cc1	-41.5

test system: HT29 sg-Ctrl (RNF43 wildtype); test: as above; settings: 5 µM; 96 h
Experimental: as §1

SMILES	cell viability activity [%]
CNCCCOc1cc(F)c(-c2c(Cl)nc3ncnn3c2N[C@@H](C)C(F)(F)F)c(F)c1	-62.1
C[C@H]1O[C@H](O[C@H]2[C@H](O)[C@@H](O)[C@@H](O[C@H]3[C@H](O)[C@@H](O)C(O)O[C@@H]3CO)O[C@@H]2CO)[C@H](O)[C@@H](O)[C@@H]1N[C@H]1C=C(CO)[C@@H](O)[C@H](O)[C@H]1O (some centres undefined)	-86.3
O=C1NCN(c2ccccc2)C12CCN(CCCC(c1ccc(F)cc1)c1ccc(F)cc1)CC2	-69.5
Nc1nc2[nH]cnc2c(=S)[nH]1	-73.9
O=C(O)c1ccc(-n2nc(-c3ccccc3O)nc2-c2ccccc2O)cc1	-27.1
CN1CCN(c2ccc(OC(F)(F)F)c(Nc3ncc4c(n3)-c3c(c(C(N)=O)nn3CCO)CC4)c2)CC1	-82.8
COc1cc2c(cc1-c1c(C)noc1C)ncc1[nH]c(=O)n([C@H](C)c3ccccn3)c12	-68.4
C/C=C1\NC(=O)[C@H]2CSSCC/C=C/[C@H](CC(=O)N[C@H](C(C)C)C(=O)N2)OC(=O)[C@H](C(C)C)NC1=O	-77.3
CC(C)C[C@H](NC(=O)[C@H](Cc1ccccc1)NC(=O)c1cnccn1)B(O)O	-94.6
OCCn1cc(-c2ccc3c(c2)CC/C3=N\O)c(-c2ccncc2)n1	-39.2
C[C@@H]1CC[C@@]2(NC1)O[C@H]1C[C@H]3[C@@H]4CC=C5C[C@@H](O[C@@H]6O[C@H](CO)[C@@H](O[C@@H]7O[C@@H](C)[C@H](O)[C@@H](O)[C@H]7O)[C@H](O)[C@H]6O[C@@H]6O[C@@H](C)[C@H](O)[C@@H](O)[C@H]6O)CC[C@]5(C)[C@H]4CC[C@]3(C)[C@H]1[C@@H]2C	-86.6
C/C(=N\NC(=S)N1CCC1)c1ccccn1	-88.9
O=c1[nH]cc(F)c(=O)[nH]1	-14.8
COc1ccc(S(=O)(=O)Nc2cccnc2Nc2ccc(O)cc2)cc1	-55.9
Nc1ccc(-c2cccc3c(=O)cc(N4CCOCC4)oc23)cc1	-76.6
CC1=NN(c2ccc(C(=O)O)cc2)C(=O)/C1=C\c1ccc(-c2cc(C)c(C)cc2[N+](=O)[O-])o1	-79.6
CCOC(=O)CCNc1cc(N2CCc3ccccc3CC2)nc(-c2ccccn2)n1	-27.5
O=C(NOCC1CC1)c1ccc(F)c(F)c1Nc1ccc(I)cc1Cl	-77.6
COC(=O)C1=C(C)NC(C)=C(C(=O)OCCCN2CCC(c3ccccc3)(c3ccccc3)CC2)[C@@H]1c1cccc([N+](=O)[O-])c1	-91.4

SMILES	cell viability activity [%]
CCCCCCCCCCCC[N+](C)(C)CCOc1ccccc1	-91.5
O=[N+]([O-])c1ccccc1S(=O)(=O)NCC1CCC(CNCC2CCc3ccccc3C2)CC1 (centres undefined)	-61.4
COC(=O)Nc1ccc(-c2nc(N3CCOCC3)c3cnn(C4CCN(Cc5cccnc5)CC4)c3n2)cc1	-48.1
Cc1nc(Nc2n[nH]c3c2CN(C(=O)N[C@H](CN(C)C)c2ccccc2)C3(C)C)c2sccc2n1	-79.1
CCCCC(CC)CNC(=N)NC(=N)NCCCCCCNC(=N)NC(=N)NCC(CC)CCCC (centres undefined)	-88.4
Cc1[nH]c2ccccc2c1CCNCc1ccc(/C=C/C(=O)NO)cc1	-96.1
CN(C)C(=O)C(CCN1CCC(O)(c2ccc(Cl)cc2)CC1)(c1ccccc1)c1ccccc1	-75.2
CC[C@@]1(O)C(=O)OCc2c1cc1n(c2=O)Cc2c-1nc1cc(F)c(C)c3c1c2[C@@H](N)CC3	-90.4
COc1cccc(-c2cc(F)ccc2[C@H]2Cc3nc(N)nc(C)c3C(=O)N2)n1	-81.1
O=C(c1ccc(F)c(F)c1Nc1ccc(I)cc1F)N1CC(O)([C@@H]2CCCCN2)C1	-88.9
CC(C)[C@H]1c2ccc(F)cc2CC[C@@]1(CCN(C)CCCc1nc2ccccc2[nH]1)OC(=O)C1CC1	-90.4
Nc1ncccc1-c1nc2ccc(-c3ccccc3)nc2n1-c1ccc(C2(N)CCC2)cc1	-49.1
Cc1nc(NC(=O)N2CCC[C@H]2C(N)=O)sc1-c1ccnc(C(C)(C)C(F)(F)F)c1	-16
COc1cc(-c2ncn(/C=C/C(=O)OC(C)C)n2)cc(C(F)(F)F)c1	-76.9
Cc1c(-c2ccc(O)cc2)n(Cc2ccc(OCCN3CCCCCC3)cc2)c2ccc(O)cc12	-93.1
Cc1ccc([N+](=O)[O-])cc1S(=O)(=O)N(C)/N=C/c1cnc2ccc(Br)cn12	-94.4
COc1cc([C@@H]2c3cc4c(cc3[C@@H](O[C@@H]3O[C@@H]5CO[C@@H](C)O[C@H]5[C@H](O)[C@H]3O)[C@H]3COC(=O)[C@H]23)OCO4)cc(OC)c1OP(=O)(O)O	-24.7
Cc1ccc(C(=O)Nc2ccc(Oc3cc4cnn(C)c4cc3-c3cn[nH]c3)c(F)c2)c(=O)n1-c1ccc(F)cc1	-29
